Screens as filed in PubChem.
This excerpt belongs to a sample that is enriched for hits.
IDE exosite FP – displaces the probe from the exo-site of human IDE; 17,000 compounds, 6.3% hits; AID 1259349; z-score at 20 µM; purified IDE, FL-6b probe fluorescence polarization; stronger effect = lower value;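 active = z-score of -3 or lower, meaning strong loss of probe binding signal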;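 also: His-tagged human IDE residues 42-1019 made in E. coli with 30 nM FL-6b probe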
Target sequence (P14735 42-1019 limits assumed): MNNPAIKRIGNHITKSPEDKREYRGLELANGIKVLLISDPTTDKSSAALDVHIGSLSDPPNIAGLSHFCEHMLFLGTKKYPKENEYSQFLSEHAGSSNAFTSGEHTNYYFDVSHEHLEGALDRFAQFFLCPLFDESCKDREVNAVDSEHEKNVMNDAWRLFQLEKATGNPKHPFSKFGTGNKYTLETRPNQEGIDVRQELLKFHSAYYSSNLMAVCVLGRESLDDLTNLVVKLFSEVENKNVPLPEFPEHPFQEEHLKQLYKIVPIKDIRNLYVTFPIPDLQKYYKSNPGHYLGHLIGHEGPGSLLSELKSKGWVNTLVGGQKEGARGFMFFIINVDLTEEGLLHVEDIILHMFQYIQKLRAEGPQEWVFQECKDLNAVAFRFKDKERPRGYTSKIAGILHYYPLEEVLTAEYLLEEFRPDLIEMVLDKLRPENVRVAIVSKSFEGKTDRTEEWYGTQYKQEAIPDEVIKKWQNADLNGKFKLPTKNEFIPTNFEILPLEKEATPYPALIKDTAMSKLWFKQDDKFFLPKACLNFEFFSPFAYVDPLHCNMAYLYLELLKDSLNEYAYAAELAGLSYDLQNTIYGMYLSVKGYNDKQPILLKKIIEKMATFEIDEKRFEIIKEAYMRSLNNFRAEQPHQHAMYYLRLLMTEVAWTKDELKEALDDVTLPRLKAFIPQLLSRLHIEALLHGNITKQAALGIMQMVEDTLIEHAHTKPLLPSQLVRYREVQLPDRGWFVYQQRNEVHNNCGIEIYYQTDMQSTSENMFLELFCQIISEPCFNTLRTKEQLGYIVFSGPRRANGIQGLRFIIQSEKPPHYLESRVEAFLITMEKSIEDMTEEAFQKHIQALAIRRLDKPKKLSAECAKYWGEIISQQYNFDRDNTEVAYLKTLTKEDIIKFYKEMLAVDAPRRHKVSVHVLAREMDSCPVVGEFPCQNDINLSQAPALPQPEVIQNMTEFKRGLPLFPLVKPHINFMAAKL
The depositor's hits bear a star; ! = a repeat was not active.

SMILES	IDE exosite FP
O=C(c1ccccn1)N1CC2(C1)[C@@H](c1ccccc1)[C@@H](CO)N2Cc1ccc(F)cc1	-0.74
COc1cccc(-c2ccc(C3[C@@H]4CN(C(=O)c5ccc(F)cc5)C[C@H]3N4)cc2)c1 (stereo partly specified)	1.8
O=S(=O)(c1cccs1)N1CCCCN2[C@@H](CO)[C@@H](c3ccc(C4=CCCC4)cc3)[C@@H]2C1	0.37
CCC(=O)N1CC(=O)N2[C@@H](CO)[C@@H](c3ccc(-c4ccccc4F)cc3)[C@@H]2C1	-5.6*
COc1ccccc1NC(=O)N1CCCCN2[C@@H](CO)[C@H](c3ccc(C#Cc4ccccc4)cc3)[C@@H]2C1	-2.5
O=C(C1CCC1)N1CC(=O)N2[C@H](CO)[C@@H](c3ccc(C#CCc4ccccc4)cc3)[C@H]2C1	2.2
CC(=O)N1CC(=O)N2[C@@H](CO)[C@H](c3ccc(-c4cccc(C(=O)N(C)C)c4)cc3)[C@@H]2C1	0.99
COc1ccccc1C#Cc1ccc([C@@H]2[C@@H](C#N)N(C(=O)C3CCC3)[C@H]2CO)cc1	-4.8*
COc1ccccc1NC(=O)N1C[C@H](O)COC[C@H]2O[C@@H](CC(=O)NCCc3ccncc3)CC[C@@H]21	-0.1
CS(=O)(=O)N1CC(=O)N2[C@H](C1)[C@H](c1ccc(C#CCc3ccccc3)cc1)[C@@H]2CO	-3.4*
CCS(=O)(=O)Nc1ccc2c(c1)C(=O)N(C)C[C@@H](OC)[C@@H](C)CN(CC1CCCCC1)[C@@H](C)CO2	-0.36
O=C(C1CCC1)N1C[C@@H]2N[C@H](C1)C2c1ccc(-c2cccc(F)c2)cc1 (stereo partly specified)	1
Cc1noc(C)c1S(=O)(=O)Nc1ccc2c(c1)CC(=O)N([C@@H](C)CO)C[C@H](C)[C@@H](CN(C)Cc1ccc(Oc3ccccc3)cc1)O2	-4.3*
CN1CCCCN2[C@H](CO)[C@H](c3ccc(-c4ccc(F)cc4)cc3)[C@H]2C1	0.4
C[C@@H](NC(=O)C[C@H]1CC[C@H]2[C@@H](COc3ccc(NS(=O)(=O)c4ccc(Cl)cc4)cc3C(=O)N2C)O1)c1ccccc1	0.27
N#C[C@H]1[C@H](c2ccc(-c3ccccc3F)cc2)[C@@H](CO)N1C(=O)C1CC1	-4.5*
CC(=O)N1CCCCN2[C@H](C1)[C@H](c1ccc(C#Cc3ccccc3F)cc1)[C@@H]2CO	-4.7*
O=C(Cc1ccccn1)N1CC(=O)N2[C@H](CO)[C@H](c3ccc(-c4ccc(F)cc4)cc3)[C@@H]2C1	-0.59
O=C(Nc1ccccc1F)N1CCCCN2[C@@H](CO)[C@@H](c3ccc(C#Cc4ccccc4)cc3)[C@@H]2C1	-0.93
N#C[C@@H]1[C@H](c2ccc(C3=CCCCC3)cc2)[C@H](CO)N1C(=O)CN1CCOCC1	-0.23
CCCC#Cc1ccc([C@@H]2[C@@H](CO)N3CCCCN(CC4CCOCC4)C[C@@H]23)cc1	-1.2
OC[C@@H]1[C@H](c2ccc(/C=C/c3ccccc3)cc2)[C@@H]2CN(Cc3cccnc3)CCCCN12	-5.2*
C[C@@H](O)C#Cc1ccc([C@H]2[C@@H](CO)N3CCCCN(C(=O)c4cccc(F)c4)C[C@@H]23)cc1	2.9
COCCNC(=O)C[C@@H]1CC[C@H]2[C@@H](COC[C@H](O)CN2C(=O)c2cc(Cl)cc(Cl)c2)O1	0.27
Cc1ccc(S(=O)(=O)N[C@@H]2C=C[C@H](CC(=O)NCc3ccc(Cl)c(Cl)c3)O[C@H]2CO)cc1	-0.46
SMILES	IDE exosite FP
COc1ccc2c3c([nH]c2c1)[C@H](CO)N(C(=O)Nc1ccc(F)cc1)CC31CCN(C(=O)Cc2ccncc2)CC1	1.2
Cc1ccc(-c2ccc(C3[C@H]4CNC[C@@H]3N4C(=O)NC(C)C)cc2)cc1 (stereo partly specified)	0.9
COc1ccc(S(=O)(=O)N2CCCCN3[C@H](CO)[C@@H](c4ccc(C#CC5CC5)cc4)[C@@H]3C2)cc1	2.7
O=C1CN(S(=O)(=O)Cc2ccccc2)C[C@@H]2[C@H](c3ccc(C#Cc4ccccc4)cc3)[C@H](CO)N12	-3.5*
Cc1ccc(-c2ccc([C@@H]3[C@@H](CO)N4C(=O)CN(C(=O)c5ccc(F)cc5)C[C@H]34)cc2)cc1	0.054
O=C(Nc1ccccc1F)N1CCCCN2[C@H](C1)[C@H](c1ccc(C3=CCCC3)cc1)[C@@H]2CO	4.4
CC(C)CC#Cc1ccc([C@@H]2[C@H](CO)N3C(=O)CN(C(=O)Nc4ccc(F)cc4)C[C@@H]23)cc1	4
O=C(C[C@H]1C[C@H]2c3cc(NS(=O)(=O)c4ccc(F)cc4)ccc3O[C@H]2[C@H](CO)O1)NCc1cccnc1	0.09
O=C(Nc1ccccc1)N1CC(=O)N2[C@H](C1)[C@@H](c1ccc(C#Cc3cccnc3)cc1)[C@@H]2CO	1.7
CCC(=O)N1C[C@@H](C)[C@@H](OC)CN(C)C(=O)c2cc(NC(=O)Nc3ccc(Cl)cc3)ccc2OC[C@@H]1C	0.051
CN(C)C(=O)c1ccc(-c2ccc([C@H]3[C@H](CO)N4CCCCN(C(=O)C5CC5)C[C@@H]34)cc2)cc1	-5*
N#C[C@H]1[C@@H](c2ccc(C#Cc3ccccc3F)cc2)[C@@H](CO)N1C(=O)C1CCC1	0.33
